Read-out in test [1]: C-C motif chemokine 2 (Homo sapiens) (UniProt P13500)
Put plainly: BSK_KF3CT_MCP1: BioMAP Diversity Plus: KF3CT Assay for Monocyte Chemoattractant Protein 1 (MCP1/CCL2) Biomarker Activity (AID 2283073). The following applies: primary human keratinocytes with fibroblasts; actives raise or lower the signal. In short, it runs like this: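 ELISA readout of MCP-1 after 24 h chemical dosing of a human skin primary co-culture of keratinocytes and foreskin fibroblasts. Activity was fitted in both directions against DMSO.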

Read-out in test [2]: urokinase plasminogen activator (uPA), PLAU (gene 5328)
Put plainly: BSK_KF3CT_uPA: BioMAP Diversity Plus: KF3CT Assay for urokinase plasminogen activator (uPA) Biomarker Activity (AID 2283075). The following applies: primary human keratinocytes with fibroblasts; actives raise or lower the signal. In short, it runs like this: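 Primary human keratinocyte/foreskin fibroblast co-culture exposed to chemical; uPA measured by ELISA at 24 h. Bidirectional fit versus DMSO, with parallel SRB total-protein staining for cytotoxicity.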

Read-out in test [3]: CD40, CD40 (gene 958)
The test can be described thus: BSK_LPS_CD40: BioMAP Diversity Plus: LPS Assay for CD40 Biomarker Activity (AID 2283076). As to conditions: primary human HUVEC with PBMC; actives raise or lower the signal. In short, it runs like this: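 Cells were dosed, incubated 24 h, then assayed for CD40 by ELISA. Gain or loss of signal was analysed relative to DMSO controls. The culture paired human umbilical vein endothelium with peripheral blood mononuclear cells.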

Read-out in test [4]: E-selectin (Homo sapiens) (UniProt P16581)
Put plainly: BSK_LPS_Eselectin: BioMAP Diversity Plus: LPS Assay for Eselectin Biomarker Activity (AID 2283077). The following applies: primary human HUVEC with PBMC; actives raise or lower the signal. In short, it runs like this:
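Primary human vascular co-culture (endothelium plus PBMC) was dosed with chemical, then E-selectin quantified by ELISA at 24 h. Endpoint values derive from bidirectional curve fitting relative to DMSO.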

Read-out in test [5]: Interleukin-8 (IL8), CXCL8 (gene 3576)
The test can be described thus: BSK_LPS_IL8: BioMAP Diversity Plus: LPS Assay for Interleukin-8 (IL8) Biomarker Activity (AID 2283078). As to conditions: primary human HUVEC with PBMC; actives raise or lower the signal. The method in brief: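 Readout is IL-8 by ELISA, taken 24 h after compounds were added to LPS-stimulated endothelial/PBMC co-cultures. Both increases and decreases relative to DMSO control were scored through bidirectional fitting.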

Test [6] can be described thus: BSK_LPS_SRB: Viability Assessment in the BioMAP Diversity Plus: LPS Assay (AID 2283079).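 Note: total protein by sulforhodamine B absorbance as a cytotoxicity measure; measured one day after compound addition.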 As to conditions: primary human HUVEC with PBMC. The method in brief:
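Readout is SRB absorbance at 560 nm (0.1% stain, TCA-fixed parallel cultures) as a total-protein cytotoxicity measure. Cells: primary human umbilical vein endothelium plus peripheral blood mononuclear cells, 24 h after chemical exposure; DMSO served as baseline.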

Read-out in test [7]: Interleukin-1 alpha (IL1a), IL1A (gene 3552)
The test can be described thus: BSK_LPS_IL1a: BioMAP Diversity Plus: LPS Assay for Interleukin-1 alpha (IL1a) Biomarker Activity (AID 2283080). The following applies: primary human HUVEC with PBMC; actives raise or lower the signal. In short, it runs like this: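 ELISA read-out of IL-1 alpha from a human primary vascular co-culture (endothelium plus PBMC) under LPS, sampled 24 hours post-dosing. Activity was fitted in both directions relative to DMSO controls.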

Read-out in test [8]: Monocyte Chemoattractant Protein-1 (MCP1), CCL2 (gene 6347)
Put plainly: BSK_LPS_MCP1: BioMAP Diversity Plus: LPS Assay for Monocyte Chemoattractant Protein-1 (MCP1) Biomarker Activity (AID 2283081). The following applies: primary human HUVEC with PBMC; actives raise or lower the signal. In short, it runs like this:
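Human endothelial–PBMC co-cultures were dosed with chemical, then LPS-driven MCP-1 levels were quantified by ELISA at 24 h. Activity in either direction was fitted versus DMSO negative control.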

The nature of test [9]: BSK_LPS_PGE2: BioMAP Diversity Plus: LPS Assay for Prostaglandin E2 (PGE2) Biomarker Activity (AID 2283082). As to conditions: primary human HUVEC with PBMC; actives raise or lower the signal. The method in brief: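 HUVEC plus PBMC co-culture stimulated with LPS; secreted PGE2 quantified by ELISA 24 h after chemical dosing. Activity fitted bidirectionally against DMSO as negative control and baseline; parallel SRB total-protein staining served as cytotoxicity check.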

Read-out in test [10]: Macrophage colony-stimulating factor (MCSF), CSF1 (gene 1435)
The test can be described thus: BSK_LPS_MCSF: BioMAP Diversity Plus: LPS Assay for Macrophage colony-stimulating factor (MCSF) Biomarker Activity (AID 2283083). As to conditions: primary human HUVEC with PBMC; actives raise or lower the signal. In short, it runs like this:
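ELISA readout of M-CSF after 24 h compound exposure in a human endothelial/PBMC co-culture. Activity, in either direction, is fitted relative to DMSO vehicle.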

Read-out in test [11]: Tissue Factor, F3 (gene 2152)
Put plainly: BSK_LPS_TissueFactor: BioMAP Diversity Plus: LPS Assay for Tissue Factor Biomarker Activity (AID 2283084). As to conditions: primary human HUVEC with PBMC; actives raise or lower the signal. The method in brief: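 ELISA signal for cell-surface Tissue Factor (CD142) was read 24 h after compound dosing of an LPS-stimulated human endothelial–PBMC primary co-culture. Gain or loss of signal was scored relative to DMSO.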

Read-out in test [12]: Tumor necrosis factor (Homo sapiens) (UniProt P01375)
The test can be described thus: BSK_LPS_TNFa: BioMAP Diversity Plus: LPS Assay for Tumour Necrosis Factor alpha (TNFa) Biomarker Activity (AID 2283085). As to conditions: primary human HUVEC with PBMC; actives raise or lower the signal. In short, it runs like this:
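Human umbilical vein endothelial cells co-cultured with PBMC were exposed to test chemical and TNFa measured by ELISA 24 h after dosing. Bidirectional curve fitting was done relative to DMSO as negative control and baseline.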

Read-out in test [13]: Vascular cell adhesion molecule 1 (VCAM1), VCAM1 (gene 7412)
Put plainly: BSK_LPS_VCAM1: BioMAP Diversity Plus: LPS Assay for Vascular cell adhesion molecule 1 (VCAM1) Biomarker Activity (AID 2283086). As to conditions: primary human HUVEC with PBMC; actives raise or lower the signal. In short, it runs like this:
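Human umbilical vein endothelial cells co-cultured with peripheral blood mononuclear cells under LPS stimulation were exposed to test chemical for 24 h. VCAM-1 levels were then measured by ELISA, with bidirectional curve fitting relative to DMSO as negative control and baseline.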

Read-out in another test: CD38, CD38 (gene 952)
The test can be described thus: BSK_SAg_CD38: BioMAP Diversity Plus: SAg Assay for CD38 Biomarker Activity (AID 2283087). As to conditions: primary human HUVEC with PBMC; actives raise or lower the signal. In short, it runs like this: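 Fluorescence ELISA of cell-surface CD38 served as the read-out, with either increase or decrease fitted against DMSO controls. Cells were a human umbilical vein endothelium plus PBMC co-culture under SEB/TSST-1 stimulation, measured 24 h after dosing.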

Read-out in test [14]: CD40, CD40 (gene 958)
The test can be described thus: BSK_SAg_CD40: BioMAP Diversity Plus: SAg Assay for CD40 Biomarker Activity (AID 2283088). The following applies: primary human HUVEC with PBMC; actives raise or lower the signal. In short, it runs like this:
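Compounds were dosed onto a human primary endothelial–PBMC co-culture, and after 24 h CD40 was quantified by ELISA using a fluorescence signal. Activity in either direction was fitted relative to DMSO.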

Read-out in a further test: CD69, CD69 (gene 969)
Put plainly: BSK_SAg_CD69: BioMAP Diversity Plus: SAg Assay for CD69 Biomarker Activity (AID 2283089).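 For AC50: cell surface CD69 protein quantified by ELISA with fluorescence detection.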 As to conditions: primary human HUVEC with PBMC; actives raise or lower the signal. In short, it runs like this:
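HUVEC co-cultured with PBMC were dosed with chemical, and CD69 was measured by ELISA with fluorescence read-out 24 h later. Bidirectional curve fitting used DMSO as negative control and activity baseline.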

Read-out in test [15]: Monocyte Chemoattractant Protein-1 (MCP1), CCL2 (gene 6347)
The test can be described thus: BSK_SAg_MCP1: BioMAP Diversity Plus: SAg Assay for Monocyte Chemoattractant Protein-1 (MCP1) Biomarker Activity (AID 2283090). The following applies: primary human HUVEC with PBMC; actives raise or lower the signal. The method in brief: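 MCP-1 levels in the endothelial–PBMC SAg co-culture were quantified by ELISA at 24 h post-dosing; both increases and decreases versus DMSO scored. Cytotoxicity monitored by SRB total protein in parallel cultures.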

Read-out in test [16]: E-selectin (Homo sapiens) (UniProt P16581)
The test can be described thus: BSK_SAg_Eselectin: BioMAP Diversity Plus: SAg Assay for Eselectin Biomarker Activity (AID 2283091). The following applies: primary human HUVEC with PBMC; actives raise or lower the signal. The method in brief: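 Co-culture: HUVEC + PBMC. Dose compound; 24 h. ELISA for E-selectin. Bidirectional fit vs DMSO.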

Read-out in test [17]: Monokine induced gamma interferon (MIG), CXCL9 (gene 4283)
Put plainly: BSK_SAg_MIG: BioMAP Diversity Plus: SAg Assay for Monokine induced gamma interferon (MIG) Biomarker Activity (AID 2283092). The following applies: primary human HUVEC with PBMC; actives raise or lower the signal. The method in brief:
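HUVEC plus human PBMC co-culture, chemicals dosed and MIG (CXCL9) quantified by ELISA at 24 h. Bidirectional curve fitting against DMSO as negative control and baseline, so both gain and loss of signal count as activity.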

Read-out in test [18]: Matrix Metallopeptidase 9 (MMP9), MMP9 (gene 4318)
The test can be described thus: BSK_KF3CT_MMP9: BioMAP Diversity Plus: KF3CT Assay for Matrix Metallopeptidase 9 (MMP9) Biomarker Activity (AID 2283074). The following applies: primary human keratinocytes with fibroblasts; actives raise or lower the signal. In short, it runs like this:
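Human keratinocyte and foreskin fibroblast co-culture exposed to chemicals for 24 h; MMP9 biomarker measured by ELISA, bidirectional fitting relative to DMSO; cytotoxicity tracked by SRB total protein staining in parallel cultures.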

Results on 4 compounds are retold here after PubChem BioAssay (EPA / NIEHS).

The source made the active and inactive calls. Rule for the calls: active = hit-call score of the fitted dose curve at least 0.9, where 1 is the maximum; inactive = score below 0.9.

E-selectin (Homo sapiens), sequence (P16581 whole entry, looked up): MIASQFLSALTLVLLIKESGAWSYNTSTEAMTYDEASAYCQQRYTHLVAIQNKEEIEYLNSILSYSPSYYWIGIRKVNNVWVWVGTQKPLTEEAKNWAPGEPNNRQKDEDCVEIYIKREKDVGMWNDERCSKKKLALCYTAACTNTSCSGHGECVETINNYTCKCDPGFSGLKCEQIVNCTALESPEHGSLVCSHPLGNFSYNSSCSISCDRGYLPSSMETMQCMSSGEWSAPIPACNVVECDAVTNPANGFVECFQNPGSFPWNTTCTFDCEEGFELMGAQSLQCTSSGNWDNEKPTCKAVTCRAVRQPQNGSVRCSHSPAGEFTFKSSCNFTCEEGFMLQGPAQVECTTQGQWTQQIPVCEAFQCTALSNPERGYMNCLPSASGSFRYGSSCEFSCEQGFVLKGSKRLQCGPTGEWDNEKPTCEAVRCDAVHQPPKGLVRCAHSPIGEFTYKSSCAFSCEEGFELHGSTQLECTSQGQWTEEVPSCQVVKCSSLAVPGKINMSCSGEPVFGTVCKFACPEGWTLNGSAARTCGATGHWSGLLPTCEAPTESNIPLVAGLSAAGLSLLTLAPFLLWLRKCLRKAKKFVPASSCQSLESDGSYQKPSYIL
Tumor necrosis factor (Homo sapiens), sequence (P01375 whole entry, looked up): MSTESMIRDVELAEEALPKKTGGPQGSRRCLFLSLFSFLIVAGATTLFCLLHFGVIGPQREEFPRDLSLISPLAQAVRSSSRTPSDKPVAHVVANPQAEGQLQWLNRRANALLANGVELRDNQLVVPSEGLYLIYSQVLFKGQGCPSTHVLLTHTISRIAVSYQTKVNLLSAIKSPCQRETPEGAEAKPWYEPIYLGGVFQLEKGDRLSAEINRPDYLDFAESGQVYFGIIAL

The AC50 is the midpoint of the concentration-response curve, whichever way the signal moves. In the case of `Nc1c(Oc2ccccc2)cc(O)c2c1C(=O)c1ccccc1C2=O`, the outcome in test [1] was “inactive”; in test [2], “inactive”; in the test with CD40, CD40 (gene 958) [3] it was “inactive”; in [4] it was “inactive”; in [5], “inactive”; in [6], “inactive”. In addition, the result in [7], in [8], in [9], in test [10], in [12] and in [13] was inactive. Moreover, the outcome was “inactive” with CD69, CD69 (gene 969) and “inactive” in test [17]. For the same compound, the AC50 in test [11] is 2.54 µM (active); with CD38, CD38 (gene 952), 10 µM (active); with CD40, CD40 (gene 958) [14], 7.45 µM (active); in test [15] it was 0.803 µM (active); in test [16], 0.795 µM (active).
Take `C[C@]12CC[C@@H](O)C[C@@H]1CC[C@@H]1[C@@H]2CC[C@]2(C)C(=O)CC[C@@H]12`: the outcome in test [1] was “inactive”; in [18], “inactive”; in [2] it was “inactive”; with CD40, CD40 (gene 958) [3], “inactive”; in test [4], “inactive”; in [5], “inactive”. Also, the result in [6], in test [7], in test [8], in test [9], in test [10] and in test [11] was inactive. In addition, the outcome in test [13] is “inactive”; with CD38, CD38 (gene 952), “inactive”; in the test with CD40, CD40 (gene 958) [14], “inactive”; in the test with CD69, CD69 (gene 969) it was “inactive”; in test [15] it was “inactive”; in [16], “inactive”. Further, the result in [17] was inactive.
In the case of `CCOP(=S)(OCC)OP(=S)(OCC)OCC`, the outcome was “inactive” in test [1]; “inactive” in [18]; “inactive” in [2]; “inactive” in the test with CD40, CD40 (gene 958) [3]; “inactive” in [4]; “inactive” in [5]. Further, the result in test [6], in test [7], in test [8], in [9], in test [10] and in test [11] was inactive. Further, the outcome is “inactive” with CD40, CD40 (gene 958) [14]; “inactive” in [15]; “inactive” in [17]. Also, the AC50 in test [13] was 20 µM (active); with CD38, CD38 (gene 952) it was 31.8 µM (active); in the test with CD69, CD69 (gene 969), 30.1 µM (active); in [16], 35.4 µM (active).
Turning to `CCOP(=O)(OCC)OC(=CCl)c1ccc(Cl)cc1Cl`, the AC50 in test [1] is 20 µM (active); in test [2], 33.2 µM (active); with CD40, CD40 (gene 958) [3], 20 µM (active); in [10], 22.5 µM (active); in [11], 11.9 µM (active); with CD40, CD40 (gene 958) [14] it was 20 µM (active). In addition, the AC50 was 20 µM (active) in the test with CD69, CD69 (gene 969) and 28.6 µM (active) in [16]. Besides, the result in test [4], in [5], in test [6], in test [7], in test [8] and in test [9] was inactive. Moreover, the outcome in [12] is “inactive”; in [13], “inactive”; with CD38, CD38 (gene 952), “inactive”; in test [15], “inactive”; in test [17], “inactive”.
